SMILES strings stand for the structures. Records with an inconclusive call do not appear. Activity calls are given as the source filed them. How the source made its calls, unless noted: active means hit-call score of the fitted dose curve at least 0.9, where 1 is the maximum; inconclusive means response in the unintended direction; inactive means score below 0.9.

In assay [1] the target is Cellular tumor antigen p53 (Homo sapiens) (UniProt P04637). Description: TOX21_p53_BLA_p2_ratio: Tox21 HCT-116 p53 Agonism Beta-lactamase Assay, Ratio, Phase 2 (AID 2283592). Summed up: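 In this cell-based reporter format, HCT116 cells were dosed with chemicals delivered from DMSO by 217-fold dilution and incubated 16 h at 37C. Emission at 460 and 530 nm after 2 h CCF4-AM loading provided the ratio, fitted upward versus DMSO.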

A short description of assay [2]: TOX21_p53_BLA_p3_viability: Viability Assessment in the Tox21 HCT-116 p53 Agonism Beta-lactamase Assay, Phase 3 (AID 2283593).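 Further: cells exposed to compound for 16 h before reading.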 Summed up: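 HCT-116 cells (4000/well) rested 5 h at 37C, then got DMSO compounds by pin tool (217-fold dilution) for 16 h at 37C, 5% CO2. After the bla read, CellTiter-Glo was added and luminescence read at 30 min, room temperature.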
For assay [3], the target named is Cellular tumor antigen p53 (Homo sapiens) (UniProt P04637). Description: TOX21_p53_BLA_p3_ratio: Tox21 HCT-116 p53 Agonism Beta-lactamase Assay, Ratio, Phase 3 (AID 2283596). The essentials: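 HCT116 p53-bla cells (4000/well) given compound in DMSO (217-fold dilution) after 5 h, incubated 16 h at 37C. CCF4-AM substrate 2 h at room temperature; 460/530 nm emission ratio, gain fitted against DMSO.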

Assay [4] can be described thus: TOX21_p53_BLA_p4_viability: Viability Assessment in the Tox21 HCT-116 p53 Agonism Beta-lactamase Assay, Phase 4 (AID 2283597).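 Further: hits lower the luminescence signal meaning cytotoxicity.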 Summed up:
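We seeded HCT116 p53 reporter cells at 4000/well and waited 5 h. We then added compounds in DMSO at a 217-fold dilution and incubated for 16 h. Viability was read as CellTiter-Glo luminescence after 30 min at RT.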

Assay [5] deals with Cellular tumor antigen p53 (Homo sapiens) (UniProt P04637). Description: TOX21_p53_BLA_p5_ratio: Tox21 HCT-116 p53 Agonism Beta-lactamase Assay, Ratio, Phase 5 (AID 2283599). Summed up: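 HCT-116 cells carrying a p53-inducible beta-lactamase reporter were seeded at 4000 cells/well and dosed after 5 h with compound in DMSO (217-fold dilution). After 16 h at 37C, CCF4-AM substrate was added for 2 h, and the 460/530 nm emission ratio was scored as gain-of-signal versus DMSO.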

Assay [6] in a line: TOX21_p53_BLA_p5_viability: Viability Assessment in the Tox21 HCT-116 p53 Agonism Beta-lactamase Assay, Phase 5 (AID 2283600). Summed up:
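Compounds, pinned from DMSO at 217-fold dilution, were left on the cells for 16 h. The viability endpoint was ATP content measured by CellTiter-Glo luminescence, where falling signal reflects cytotoxicity.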

The target of assay [7] is Cellular tumor antigen p53 (Homo sapiens) (UniProt P04637). As to the kind of experiment: TOX21_p53_BLA_p4_ratio: Tox21 HCT-116 p53 Agonism Beta-lactamase Assay, Ratio, Phase 4 (AID 2283601). Summed up: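 HCT116 cells carrying an inducible beta-lactamase reporter were plated at 4000 cells/well, rested 5 h, then exposed to compounds in DMSO (217-fold dilution) for 16 h at 37C. CCF4-AM substrate was loaded 2 h at room temperature; 460/530 nm emission ratio scored gain-of-signal versus DMSO.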

The target in assay [8] is PGR (gene 5241) (UniProt P06401). Description: TOX21_PR_BLA_Followup_Agonist_ratio: Tox21 HEK293 Progesterone Receptor (PR) Agonism Beta-lactamase Follow-Up Assay, Ratio (AID 2283933). Summed up: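 HEK293T PR-UAS-bla, 2% CS-FBS; 6 hr preincubation, cpd/DMSO pinned, 16 hr 37C/5% CO2; LiveBLAzer B/G 2 hr RT; FRET ch2/ch1 ratio, agonist direction vs DMSO. Viability by CellTiter-Glo in same wells.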

Assay [9] shares this target. As to the kind of experiment: TOX21_PR_BLA_Followup_Antagonist_ratio: Tox21 HEK293 Progesterone Receptor (PR) Antagonism Beta-lactamase Follow-Up Assay, Ratio (AID 2283934). The essentials: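 HEK293T PR-UAS-bla, 2% CS-FBS; 6 hr plating, then cpd + R5020 (1 nM final), 16 hr 37C/5% CO2. B/G FRET substrate 2 h RT. Ratio ch2/ch1 vs DMSO; CellTiter-Glo viability multiplexed, autofluorescence checked.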

For assay [10] the target is unchanged. Description: TOX21_PR_LUC_Followup_Agonist: Tox21 HEK293 Progesterone Receptor (PR) Agonism Luciferase Follow-Up Assay (AID 2283937; active means hit-call score of the fitted dose curve at least 0.9, where 1 is the maximum; inactive means score below 0.9). The essentials:
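Cells: HEK293-PR-A-luc, 3,000/well, 10% charcoal-stripped FBS assay medium. Compound added after 5 h; 16 h, 37C, 0% CO2. ONE-Glo luciferase, luminescence. Positive fit vs DMSO.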

For assay [11] the target is unchanged. As to the kind of experiment: TOX21_PR_LUC_Followup_Antagonist: Tox21 HEK293 Progesterone Receptor (PR) Antagonism Luciferase Follow-Up Assay (AID 2283938).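 Further: curve fitted upward as signal gain over DMSO baseline despite antagonist label.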 The essentials:
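Luminescence from ONE-Glo reagent, measured after 30 min at room temperature, served as readout. Cells (HEK293 carrying PR-A-luc) had been treated 16 h at 37C with DMSO-dissolved compounds. Activity was fitted against DMSO controls.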

The nature of assay [12]: TOX21_PR_LUC_Followup_Agonist_viability: Viability Assessment in the Tox21 HEK293 Progesterone Receptor (PR) Agonism Luciferase Follow-Up Assay (AID 2283941).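 Further: loss of signal means cytotoxicity so actives lower viability.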 Summed up:
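Cells were kept 5 days in charcoal-stripped serum medium before plating HEK293-PR-A-luc at 3,000 cells/well. After 5 h they received DMSO-dissolved compound and incubated 16 h at 37C. Viability was taken from CellTiter-Glo ATP luminescence.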

In assay [13] the target is Thyroid hormone receptor alpha (Rattus norvegicus) + Thyroid hormone receptor beta (Rattus norvegicus) (UniProt P18113+P63059). Description: TOX21_TR_LUC_GH3_Antagonist_Followup: Tox21 GH3 Thyroid Hormone Receptor Antagonism Luciferase Follow-Up Assay (AID 2283942). Summed up: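 Rat pituitary GH3 cells with a TRα/TRβ-driven luciferase reporter, 5 h attachment, then 15 concentrations (92 uM to 5nM final) plus 1.0 nM T3 agonist, 24 h at 37C/5% CO2. ONE-Glo luminescence; signal change fitted against DMSO baseline.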

Assay [14] addresses THRB (gene 7068) (UniProt P10828). Description: TOX21_TRB_BLA_Antagonist_Followup_ratio: Tox21 Thyroid Hormone Receptor beta Antagonism Beta-lactamase (BLA) Follow-Up Assay, Ratio (AID 2283958). The essentials: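 HEK293T TRb-bla (GAL4 DBD + hTRβ LBD), 2% cs-FBS phenol red-free DMEM, 5 h attach; cpds 11-pt triplicate, 18 h 37C; CCF4-AM 2 h RT; 460/530 ratio vs DMSO; CellTiter-Glo viability same wells.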

Assay [15] can be described thus: TOX21_TRB_BLA_Antagonist_Followup_viability: Viability Assessment in the Tox21 Thyroid Hormone Receptor beta Antagonism Beta-lactamase (BLA) Follow-Up Assay (AID 2283961). The essentials:
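Viability read as CellTiter-Glo ATP luminescence (loss of signal = cytotoxicity) in the same plates as the TRβ-bla readout. TRβ-LBD/GAL4 UAS-bla HEK293T cells were exposed to compounds, 11 concentrations in triplicate, for 18 h at 37C/5% CO2.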

Assay [16] addresses THRB (gene 7068) (UniProt P10828). Description: TOX21_TRB_COA_Antagonist_Followup_ratio: Tox21 Thyroid Hormone Receptor beta Antagonism through Coactivator Recruitment Follow-Up Assay, Ratio (AID 2283967). Summed up: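 Cell-free TR-FRET coactivator recruitment with GST-tagged TRβ LBD (5.0 nM) and fluorescein-labeled SRC-2 peptide (200 nM) detected by terbium anti-GST antibody (2 nM). The 520:495 nm emission ratio was normalized to DMSO (0%) and T3 (100%).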

Assay [17] concerns the target Retinoic acid receptor RXR-alpha (Homo sapiens) (UniProt P19793). Description: TOX21_TR_RXR_BLA_Antagonist_Followup_ratio: Tox21 Thyroid Hormone Receptor beta Retinoid X Receptor alpha (RXRa) Antagonism Beta-lactamase (BLA) Follow-Up Assay, Ratio (AID 2283972). The essentials: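 Beta-lactamase reporter readout as cleaved/uncleaved substrate ratio (460:530 nm) after 2 h substrate loading at room temperature. GAL4-RXRa bla HEK293T cells were exposed 16 h at 37C to 11-point compound series; loss of signal scored against DMSO baseline.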

Assay [18] can be described thus: TOX21_TR_RXR_BLA_Antagonist_Followup_viability: Viability Assessment in the Tox21 Thyroid Hormone Receptor beta Retinoid X Receptor alpha (RXRa) Antagonism Beta-lactamase (BLA) Follow-Up Assay (AID 2283979). Summed up: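 RXRa-UAS-bla HEK293T cells seeded 2,500/well in phenol red-free DMEM with 2% charcoal-stripped FBS, attached 5 h, then exposed to compounds at 11 concentrations in triplicate for 16 h at 37C/5% CO2. Viability read by CellTiter-Glo ATP luminescence; bidirectional fit versus DMSO.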

Chain of Cellular tumor antigen p53 (Homo sapiens) (P04637 whole entry, looked up): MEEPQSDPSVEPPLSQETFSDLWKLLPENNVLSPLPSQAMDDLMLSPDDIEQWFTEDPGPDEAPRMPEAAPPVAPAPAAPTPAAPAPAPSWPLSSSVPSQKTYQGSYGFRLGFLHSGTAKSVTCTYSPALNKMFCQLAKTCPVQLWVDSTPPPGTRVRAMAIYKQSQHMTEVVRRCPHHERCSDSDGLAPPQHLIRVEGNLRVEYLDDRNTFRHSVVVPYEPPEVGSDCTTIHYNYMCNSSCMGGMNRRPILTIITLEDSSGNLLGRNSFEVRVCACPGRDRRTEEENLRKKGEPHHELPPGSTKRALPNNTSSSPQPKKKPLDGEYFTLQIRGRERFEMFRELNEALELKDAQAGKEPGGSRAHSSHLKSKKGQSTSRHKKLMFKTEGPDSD
Chain of PGR (gene 5241) (P06401 whole entry, looked up): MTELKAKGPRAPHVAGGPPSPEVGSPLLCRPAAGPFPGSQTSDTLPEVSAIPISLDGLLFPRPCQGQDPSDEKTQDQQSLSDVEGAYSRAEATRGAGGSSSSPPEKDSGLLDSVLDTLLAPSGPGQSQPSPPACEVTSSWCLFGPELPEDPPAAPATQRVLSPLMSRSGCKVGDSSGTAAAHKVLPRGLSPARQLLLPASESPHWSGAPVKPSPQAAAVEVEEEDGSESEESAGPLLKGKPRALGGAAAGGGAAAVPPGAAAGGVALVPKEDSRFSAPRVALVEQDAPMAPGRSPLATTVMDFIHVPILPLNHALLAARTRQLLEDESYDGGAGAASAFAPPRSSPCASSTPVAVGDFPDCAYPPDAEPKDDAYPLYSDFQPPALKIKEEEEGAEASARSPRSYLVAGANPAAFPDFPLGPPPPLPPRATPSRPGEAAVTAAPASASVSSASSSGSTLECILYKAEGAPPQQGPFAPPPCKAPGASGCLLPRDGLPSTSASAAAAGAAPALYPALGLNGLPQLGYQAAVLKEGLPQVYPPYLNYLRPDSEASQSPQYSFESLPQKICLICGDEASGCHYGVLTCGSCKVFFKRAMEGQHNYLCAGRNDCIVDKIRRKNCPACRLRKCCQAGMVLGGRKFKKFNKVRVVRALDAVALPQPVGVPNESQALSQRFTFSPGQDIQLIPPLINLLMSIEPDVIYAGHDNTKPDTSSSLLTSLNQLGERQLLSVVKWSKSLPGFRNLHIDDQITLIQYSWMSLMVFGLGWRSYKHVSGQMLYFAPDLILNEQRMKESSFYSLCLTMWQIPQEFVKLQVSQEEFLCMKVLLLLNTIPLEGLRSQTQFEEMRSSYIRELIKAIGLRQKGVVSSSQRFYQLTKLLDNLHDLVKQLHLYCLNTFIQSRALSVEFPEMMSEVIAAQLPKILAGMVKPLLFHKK
Chain of THRB (gene 7068) (P10828 whole entry, looked up, the tested form may be a part): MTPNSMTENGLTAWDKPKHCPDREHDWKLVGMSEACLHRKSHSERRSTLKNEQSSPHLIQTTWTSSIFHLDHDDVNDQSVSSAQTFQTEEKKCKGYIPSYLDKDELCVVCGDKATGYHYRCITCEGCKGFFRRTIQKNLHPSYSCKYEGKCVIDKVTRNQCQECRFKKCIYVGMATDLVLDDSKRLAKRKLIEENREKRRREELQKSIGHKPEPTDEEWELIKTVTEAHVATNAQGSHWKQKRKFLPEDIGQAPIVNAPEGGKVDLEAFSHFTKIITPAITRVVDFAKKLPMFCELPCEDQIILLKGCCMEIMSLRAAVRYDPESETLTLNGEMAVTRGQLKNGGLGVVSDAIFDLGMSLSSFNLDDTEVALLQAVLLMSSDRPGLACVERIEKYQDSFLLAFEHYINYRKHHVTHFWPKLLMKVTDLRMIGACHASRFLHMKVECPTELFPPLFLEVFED
Chain of Retinoic acid receptor RXR-alpha (Homo sapiens) (P19793 whole entry, looked up, the tested form may be a part): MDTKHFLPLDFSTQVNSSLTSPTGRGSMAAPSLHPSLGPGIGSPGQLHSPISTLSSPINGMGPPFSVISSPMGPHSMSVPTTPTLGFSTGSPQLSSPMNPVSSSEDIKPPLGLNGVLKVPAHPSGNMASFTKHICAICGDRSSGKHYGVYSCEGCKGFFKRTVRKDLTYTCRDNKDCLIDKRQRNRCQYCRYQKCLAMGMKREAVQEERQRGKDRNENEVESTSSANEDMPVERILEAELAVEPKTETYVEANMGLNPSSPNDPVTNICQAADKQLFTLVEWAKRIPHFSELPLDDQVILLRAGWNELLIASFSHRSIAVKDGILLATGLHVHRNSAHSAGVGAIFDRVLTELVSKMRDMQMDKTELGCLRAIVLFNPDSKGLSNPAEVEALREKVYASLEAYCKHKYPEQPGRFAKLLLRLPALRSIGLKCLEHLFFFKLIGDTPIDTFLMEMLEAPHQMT

As to `C[C@]12CC[C@H]3[C@@H](CC=C4C[C@@H](O)CC[C@@]43C)[C@@H]1CC[C@@H]2O`, the outcome in assay [1], in assay [3], in [4], in [5] and in assay [6] was inactive. Moreover, the AC50 in assay [2] was 43.5 µM (active).
As for `CNC(=O)Oc1c(C(C)(C)C)cc(C)cc1C(C)(C)C`, the result in [1] and in [2] was inactive.
For `Nc1cc(Cl)ccc1Cl`, the result in assay [1], in assay [2], in assay [3], in assay [4], in [5] and in assay [6] was inactive. Moreover, the outcome in assay [7] was inactive.
For the molecule `CC(C)NCC(O)c1ccccc1Cl` (stereo unspecified), the result in assay [1], in assay [2] and in assay [3] was inactive.
Turning to `CNC(C)CC1CCCCC1` (stereo unspecified), the result in assay [1], in assay [2], in [3], in [4] and in assay [5] was inactive.
As to `C=C(C)CCl`, the result in [1], in assay [2], in [3], in assay [5] and in assay [6] was inactive.
Consider `CC[C@]1(O)CC[C@H]2[C@@H]3CCC4=CCCC[C@@H]4[C@H]3CC[C@@]21C`, for which the AC50 in assay [1] was 3.73 µM (active); in [3], 3.62 µM (active); in assay [5], 7.06 µM (active); in [7], 7.04 µM (active); in [8] it was 0.686 µM (active); in assay [10], 0.0421 µM (active). Further, the AC50 in [14] was 11.6 µM (active); in assay [17] it was 14.3 µM (active). Besides, the call in [2], in assay [4], in assay [6], in [9], in [11] and in assay [12] was inactive. In addition, the outcome in assay [13], in [15], in assay [16] and in [18] was inactive.
As to `N#CSCc1ccccc1`, the values for the AC50 in assay [1] and in assay [3] were 80.2 µM (active) and 30.7 µM (active), respectively. Also, the outcome in assay [2], in assay [4] and in [7] was inactive.

The values are drawn from PubChem BioAssay (EPA / NIEHS).
